Measurements: PMC4336329 (PLoS ONE, 2015)
Out of some 310,000 compounds screened, about 14,000 (4.5%) showed an effect of 50% or more. The effect is printed as a negative number. The sample holds strong results, similar compounds and a random draw of the others, so the mix is not that of the screen.

Target: human ether-à-go-go-related gene (hERG) potassium channel (human, UniProt Q12809)
Test: primary screen, population patch clamp on CHO cells stably expressing hERG; higher = less effect of the substance
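Note: peak tail current of the secondary pulse compared with the same well before compound.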

Sequence of human ether-à-go-go-related gene (hERG) potassium channel (Q12809 whole entry, looked up): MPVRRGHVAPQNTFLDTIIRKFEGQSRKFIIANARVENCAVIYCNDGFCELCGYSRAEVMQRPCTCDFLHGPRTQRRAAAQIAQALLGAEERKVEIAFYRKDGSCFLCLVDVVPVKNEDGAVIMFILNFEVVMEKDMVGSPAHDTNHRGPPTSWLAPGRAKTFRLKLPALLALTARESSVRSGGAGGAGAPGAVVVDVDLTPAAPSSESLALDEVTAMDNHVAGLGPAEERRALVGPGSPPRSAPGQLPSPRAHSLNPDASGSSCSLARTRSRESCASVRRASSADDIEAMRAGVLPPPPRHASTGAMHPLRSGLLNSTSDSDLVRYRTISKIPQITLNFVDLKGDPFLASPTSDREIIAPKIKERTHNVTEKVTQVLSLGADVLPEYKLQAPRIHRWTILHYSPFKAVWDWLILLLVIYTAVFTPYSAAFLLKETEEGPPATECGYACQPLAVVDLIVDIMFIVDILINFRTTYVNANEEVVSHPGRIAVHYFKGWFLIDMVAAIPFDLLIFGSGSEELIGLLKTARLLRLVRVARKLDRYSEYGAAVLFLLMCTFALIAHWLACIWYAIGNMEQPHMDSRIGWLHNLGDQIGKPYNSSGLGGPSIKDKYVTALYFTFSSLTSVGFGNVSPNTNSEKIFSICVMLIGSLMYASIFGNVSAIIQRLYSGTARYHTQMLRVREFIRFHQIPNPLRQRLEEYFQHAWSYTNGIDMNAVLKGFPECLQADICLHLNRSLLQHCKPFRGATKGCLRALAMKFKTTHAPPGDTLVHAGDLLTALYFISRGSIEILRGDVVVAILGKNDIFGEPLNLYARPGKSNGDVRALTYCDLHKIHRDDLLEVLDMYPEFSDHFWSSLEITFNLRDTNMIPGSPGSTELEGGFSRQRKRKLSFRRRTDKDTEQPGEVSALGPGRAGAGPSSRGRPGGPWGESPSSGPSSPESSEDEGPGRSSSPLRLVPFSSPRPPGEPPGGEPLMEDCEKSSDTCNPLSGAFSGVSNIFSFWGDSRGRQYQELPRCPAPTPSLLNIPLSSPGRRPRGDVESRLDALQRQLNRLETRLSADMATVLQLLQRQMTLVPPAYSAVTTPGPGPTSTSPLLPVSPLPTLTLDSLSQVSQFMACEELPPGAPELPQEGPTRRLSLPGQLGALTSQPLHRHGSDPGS

SMILES | hERG current change (%, negative = inhibition) at 10uM [%]
CCN(CC)S(=O)(=O)c1cccc(NC(=O)c2ccc(C#N)cc2)c1 | -35
c1cncc(-c2nc(NCC3CCCO3)c3ccccc3n2)c1 (stereo not shown) | 7.02
Cc1ccc(C(=O)O)cc1NC(=S)NCCc1ccccc1 | 0.261
Cc1nnc(C)n1/N=C/c1cc(Br)ccc1O | 9.86
CCN1CCN(c2nc3c(C)cccn3c(=O)c2/C=C(\C#N)S(=O)(=O)c2ccc(C)cc2)CC1 | -62.9
O=C(Nc1ccccc1N1CCCC1)C1CCN(C(=O)c2ccc(Cl)cc2)CC1 | -59.8
Cc1ccc(S(=O)(=O)N2CCCOC2CNC(=O)C(=O)NCc2ccc3c(c2)OCO3)cc1 (stereo not shown) | -13.4
S=c1[nH]cc(-c2ccccc2)n1-c1ccccc1Cl | 9.61
COc1ccc(C(=O)Nc2ccc(N3CCN(C(C)=O)CC3)cc2)cc1[N+](=O)[O-] | 11.7
CCN(CC(=O)Nc1ccccc1C(=O)Nc1ccccc1)Cc1nc2ccccc2c(=O)[nH]1 | -75.6
CN(C(=O)CC1C(=O)NCCN1Cc1c(F)cccc1Cl)C1CCOCC1 (stereo not shown) | 17.9
CC(=O)Nc1ccc(NCc2ccc(C)s2)cc1 | -3.79
Cc1nc2cc(-c3ccc(Cl)cc3)nn2c(C)c1CCC(=O)NCc1ccco1 | -41.9
COc1ccc(C(=O)c2c[nH]c(C(=O)NCCCn3ccnc3)c2)cc1 | 0.775
CCCn1c(N)c(Sc2ccc(Cl)cc2)c(=O)n(CCC)c1=O | -43.3
CCN(CC)C(=O)COc1ccc(Br)cc1Cl | -11.8
COc1ccc(OCC(O)CNC(=O)c2ccc(OC)cc2)cc1 (stereo not shown) | 14.9
Cc1cc(C)cc(NC(=O)C2C3C=CC4(O3)C2C(=O)N(CCN2CCCCC2)C4C(=O)NC2CCCCC2)c1 (stereo not shown) | -40.3
CCn1cc([N+](=O)[O-])c(C(=O)Nc2ccc3c(c2)OCCO3)n1 | -9.69
CCn1nc(C(=O)N2CCc3ccccc3C2)c2ccccc2c1=O | -13.6
Cc1cc(NC(=O)c2ccc3nc(-c4ccccc4)c(-c4ccccc4)nc3c2)no1 | 6.59
COCCCNC(=S)N1CCC(NC(=O)c2ccco2)CC1 | -4.82

SMILES | hERG current change (%, negative = inhibition) at 10uM [%]
CNC(=O)C1CC(=O)N(Cc2ccc(OC)c(OC)c2)C(=Nc2ccc(OC)cc2)S1 (stereo not shown) | -6.01
COc1ccc(Cn2c(-c3ccco3)nc3oc4cc(OC)ccc4c(=O)c3c2=O)cc1 | -31.4
Nc1cccc(C(=O)Nc2ccco2)c1 | -2.33
CCN1CCN(c2ccc(S(=O)(=O)N3CCOCC3)cc2NC(=O)C(C)Oc2ccc(Cl)cc2)CC1 (stereo not shown) | -70.9
CC(C)[C@H]1CN=C2N(C[C@H](C)NC(=O)CCC3CCCCC3)[C@H](Cc3ccc(O)cc3)CN21 | -59.7
CCCSc1cc(=O)n(-c2ccccc2)nc1C(=O)O | 15.7
COc1ccc(OCC(=O)Nc2nnc(C)s2)cc1 | 9.71
Cc1ccc(NC(=Nc2ccc(Br)cc2)N2CCOCC2)cc1C | -63.8
COc1cc(C=O)ccc1OCCOCCOc1ccc(Cl)cc1 | -37.6
C/C(=C\C(=O)OCC(=O)NCc1ccccc1)C(=O)OCC(=O)NCc1ccccc1 | 18.8
FC(F)(F)C1CCCN(c2nsc3ccccc23)C1 (stereo not shown) | 19.1
CCOc1ccccc1NC(=O)c1ccc(S(=O)(=O)N2CCOCC2)cc1 | -2.46
O=C(c1cccc(N2C(=O)c3ccccc3C2=O)c1)N1CCCCCC1 | 2.21
Cc1ccc(C(=O)Nc2cccc(S(=O)(=O)N3CCCC3)c2)o1 | -9.98
Cc1sc(NC(=O)c2ccc(Br)s2)c(C(N)=O)c1C | 17.5
COC(=O)c1ccc2c(=O)n(CC3CCCO3)c(SCC(=O)Nc3ccccc3OC)nc2c1 (stereo not shown) | -4.41
Cc1c(C=O)c2ccccc2n1Cc1ccc(F)cc1 | -43.1
OCCC1CN(Cc2cnc(-c3ccccc3)s2)CCN1CCc1ccccc1 (stereo not shown) | -71.2
O=C(CSc1ncccn1)NNC(=O)c1ccccc1 | -4.48
CC(C)Cn1c(N)c(C(=O)COC(=O)c2c(F)cccc2F)c(=O)n(C)c1=O | -16.7
COC(=O)[C@]1(C)N[C@H](c2ccc(SC3CCCCC3)c(OC)c2)[C@@H]2C(=O)N(C)C(=O)[C@@H]21.O=C(O)C(F)(F)F | -16.6
Nc1ccccc1C#Cc1ccc([N+](=O)[O-])cc1 | 1.66

SMILES | hERG current change (%, negative = inhibition) at 10uM [%]
O=C(COC(=O)/C=C/C(=O)OCC(=O)Nc1ccccc1F)Nc1ccccc1F | 12.9
CC(C)N(Cc1ccccc1)C(=O)C1CCCN(c2ncnc3c2nc2n3CCCCC2)C1 (stereo not shown) | -44.3
Cc1ccc2[nH]c(-c3cccc(N)c3)cc2c1 | 18.4
COc1ccc2cc3cc(C(=O)NCCCN4CCC(C)CC4)oc3nc2c1 | -58.5
COc1ccc(-n2cc(CNCC3CC(=O)N(C4CC4)C3)c(-c3ccccc3Cl)n2)cc1 (stereo not shown) | -13.4
O=C(NC(=O)N1CCCCC1)c1ccc(Cl)cc1 | 15.7
Cc1cc(OCCOCCN(C)CCO)cc(C)c1Cl | -40.9
CC(C)C(=O)Nc1ncc(Cc2ccc(Cl)cc2)s1 | 6.53
Cc1ccccc1-n1c(SCC(=O)Nc2ccc3c(c2)OCO3)nnc1-c1ccccn1 | -65.3
Cc1ccc(NCc2nnc(SCC(=O)Nc3nnc(C)s3)n2C)cc1 | -1.72
CCCc1cc(-n2ccnc2)n2c(nc3ccccc32)c1C#N | -29.7
COc1ccc(NC(=O)CN(C)C(=O)/C=C/c2cn(Cc3ccccc3)nc2-c2cccnc2)cc1 | -25.9
Nc1nc2n(n1)C(c1cccs1)CC(c1ccccc1)N2 (stereo not shown) | -23.5
CC1(C)Cc2c(cnn2-c2ccc(F)cc2)C(NC(=O)C(C)(C)O)C1 (stereo not shown) | -0.859
COC(=O)NCC(c1cccnc1)N1CCN(c2ccccc2)CC1 (stereo not shown) | -13.3
O=C(Nc1ccc(Br)cc1)C1C2C=CC3(O2)C1C(=O)N(CCN1CCCCC1)C3C(=O)NC1CCCCC1 (stereo not shown) | -59.8
O=S(=O)(c1ccccc1)N1CCN=C1SCc1cccnc1 | -12.1
Cc1csc2nc(CSc3nc4ccccc4o3)c(Br)n12 | 7.03
Cc1cc(C)n2cc(-c3ccc(Cl)cc3)c(C(=O)O)c2n1 | -50.9
CC(C)C(=O)N1CCN(c2ccccc2NC(=S)NC(=O)c2cccs2)CC1 | -2.66
CCOC(=O)N1CCN(S(=O)(=O)c2ccc(Cl)cc2)CC1 | 0.615
O=C(C1CCN(Cc2ccc(F)cc2)CC1)N(CCO)Cc1ccccc1 | -10.6

SMILES | hERG current change (%, negative = inhibition) at 10uM [%]
Cc1cc(O)c(C2=Nc3ccccc3SC(c3ccc(Cl)cc3)C2)c(=O)o1 (stereo not shown) | 19.4
Cl.Clc1ccc(CNC2CCCC2)cc1 | -13.1
CCN(CC)CCCN(C(=O)c1ccc(OC)cc1)c1nc(-c2ccc(OC)cc2)cs1 | -73.7
Cc1cc(NC(=O)NC(=O)c2ccccc2)no1 | 23.1
O=C(Nc1nc2ccccc2s1)c1ccc(N2CCCCC2)c([N+](=O)[O-])c1 | 6.67
Cc1cccc(N2C(S)=C(C#N)C(=O)NC23CCCCC3)c1 | -7.13
COc1cc2c(cc1OC)CN(CCC(=O)c1ccc(Br)cc1)CC2 | -66.9
CCOC(=O)C1CCN(Cc2cn[nH]c2-c2ccc(C)cc2)CC1 | -51.8
CCOc1ccc(C(=O)N2CCCC(c3nc(-c4ccc(C)o4)no3)C2)cc1 (stereo not shown) | -60.2
CCN(Cc1ccc(C#CCCO)cc1)CC1CCCN(CCc2cccc(F)c2)C1 (stereo not shown) | -65.2
Cc1ccc(C(CCN)c2ccco2)cc1 (stereo not shown) | -2.63
COc1ccccc1-c1nnc(C2CCN(S(=O)(=O)c3ccccc3[N+](=O)[O-])CC2)o1 | -45.2
Cc1ccccc1Nc1nc(N)nc(COC(=O)C2CCCCC2)n1 | 8.35
COc1ccc(CC(=O)NCc2nnc(SCC(=O)c3ccc(OC)cc3)n2C)cc1 | -3.61
CCOc1ccc(N(C(=O)c2ccc(S(=O)(=O)N3CCCC3)cc2)C2C=CS(=O)(=O)C2)cc1 (stereo not shown) | -51.9
CCOC(=O)CNC(=O)CNC(=O)c1nn(-c2ccc(OC)c(Cl)c2)c(=O)c2ccccc12 | 2.21
CC(C)CN1CCC(=O)N([C@H](CSc2ccc(Br)cc2)c2ccccc2)CC1 | -63.9
COc1ccccc1C(=O)N1CCN(C2CCN(Cc3ccccc3)CC2)CC1 | -23.2
COc1ccc(N(C(=O)c2ccncc2)S(=O)(=O)c2ccc(Cl)cc2)cc1 | -26.4
